This is part of a sample that, as a whole, favours compounds with a hit. Of some 79,000 tested, about 15% had one in any assay. A number with no mark means an inactive call. Activity calls are given as the source filed them. Cut-off read from the data, not from the text of the source: active = growth inhibition above about 70%; inactive = the rest.
What was measured:
[1] = NCI Yeast Anticancer Drug Screen. Data for the rad50 strain (AID 155);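 note: 0% = growth of vehicle-only cultures of the same strain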; details: S. cerevisiae rad50 strain growth inhibition, hits give high values
How it was run: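 Relative growth inhibition (compound vs vehicle) was measured in yeast with a defined repair-gene alteration.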

[2] = NCI Yeast Anticancer Drug Screen. Data for the mec2-1 strain (AID 157); details: S. cerevisiae mec2-1 strain, hits give high values
How it was run: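 Readout is yeast growth inhibition, normalised to vehicle-treated controls, in the mec2-1 strain exposed to compound.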

[3] = NCI Yeast Anticancer Drug Screen. Data for the sgs1 mgt1 strain (AID 161);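 note: 0% = growth of cultures given vehicle only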; details: S. cerevisiae sgs1 mgt1 strain, hits give high values
How it was run: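 This yeast growth screen uses a strain with defined DNA-repair lesions; compound-treated growth is compared with vehicle-treated growth.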

[4] = NCI Yeast Anticancer Drug Screen. Data for the cln2 rad14 strain (AID 165);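 note: 0% = growth equal to vehicle treated cultures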; details: S. cerevisiae cln2 rad14 strain, hits give high values
How it was run: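 Relative to vehicle controls, growth inhibition of compound-treated cln2 rad14 yeast was recorded.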

[5] = NCI Yeast Anticancer Drug Screen. Data for the bub3 strain (AID 167); details: S. cerevisiae bub3 mutant strain, hits give high values
How it was run: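 Screening used yeast with an engineered genetic alteration affecting cell cycle control. Compound-exposed cultures were compared with vehicle cultures, and reduced growth was taken as inhibition.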

[6] = NCI Yeast Anticancer Drug Screen. Data for the mlh1 rad18 strain (AID 175); details: S. cerevisiae mlh1 rad18 strain growth inhibition, hits give high values
How it was run: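 Test agents were incubated with a yeast strain of defined genotype (DNA damage repair defect). Inhibition of growth was derived by comparison with vehicle-exposed cultures.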

[7] = at 5.0 µM (retest, dose inferred, filed as 0.5)
[8] = at 50.0 µM (retest, dose inferred, filed as 5.0)

| Compound | growth inhibition [1, 7] | growth inhibition [1, 8] | growth inhibition ([1]; at 50.0 µM) | growth inhibition [2, 7] | growth inhibition [2, 8] | growth inhibition ([2]; at 50.0 µM) | growth inhibition [3, 7] | growth inhibition [3, 8] | growth inhibition ([3]; at 50.0 µM) | growth inhibition [4, 7] | growth inhibition [4, 8] | growth inhibition ([4]; at 50.0 µM) | growth inhibition [5, 7] | growth inhibition [5, 8] | growth inhibition ([5]; at 50.0 µM) | growth inhibition [6, 7] | growth inhibition [6, 8] | growth inhibition ([6]; at 50.0 µM) |
| --- | --- | --- | --- | --- | --- | --- | --- | --- | --- | --- | --- | --- | --- | --- | --- | --- | --- | --- |
| CC1=C(C(=O)Nc2ccccc2)C(c2cccc([N+](=O)[O-])c2)C(C(=O)Nc2ccccc2)=C(C)N1 | 4% | 30% | -7.95% | 1% | 63% | 26.1% | 4% | 30% | 19.1% | -2% | 24% | 4.75% | 6% | 75% (active) | 35.4% | -7% | 24% | 18.9% |
| CN(C)c1ccc(C(O)(Cc2cccc(C#N)c2)c2ccc(N(C)C)cc2)cc1 | 2% | -13% | 63.5% | 0% | -6% | 55.9% | -4% | -10% | 52.8% | -2% | -16% | 66% | 2% | -5% | 69% | -2% | -70% | 56.8% |
| CCOC(=O)NC(c1ccc(C(NC(=O)OCC)P(=O)(O)NC23CC4CC(CC(C4)C2)C3)cc1)P(=O)(O)NC12CC3CC(CC(C3)C1)C2 (stereo unspecified) | -8% | -6% | 60.4% | 5% | -10% | 84.2% (active) | -8% | -24% | 81% (active) | -30% | -2% | 71.8% (active) | 13% | -7% | 91% (active) | -31% | -21% | 76.4% (active) |
| O=C(O)CCSCc1cc(C(=O)Nc2ccc(/C=C/c3ccc(NC(=O)c4cc(CSCCC(=O)O)c5cccnc5c4O)cc3S(=O)(=O)O)c(S(=O)(=O)O)c2)c(O)c2ncccc12 | 48% | 53% | 74% (active) | 37% | 89% (active) | 61.6% | 58% | 53% | 79.1% (active) | 22% | 74% (active) | 45.5% | 59% | 96% (active) | 78.4% (active) | 52% | 92% (active) | 79.5% (active) |
| C=C1C(=O)OC2C/C(C)=C/CC/C(C)=C/CCC3(COC(C)=O)OC3CC12 (stereo unspecified) | 4% | 98% (active) | 92.7% (active) | 14% | 98% (active) | 94.2% (active) | 10% | 97% (active) | 94.2% (active) | 1% | 95% (active) | 92.5% (active) | 11% | 97% (active) | 93.2% (active) | 37% | 98% (active) | 92.8% (active) |
| Cn1cc(NC(=O)c2cc(NC(=O)CCCCCCCCCCC(=O)Nc3cc(C(=O)Nc4cc(C(=O)NCCC(=N)N)n(C)c4)n(C)c3)cn2C)cc1C(=O)NCCC(=N)N | 92% (active) | 98% (active) | 89.5% (active) | 95% (active) | 98% (active) | 92% (active) | 95% (active) | 99% (active) | 92% (active) | 72% (active) | 97% (active) | 91.4% (active) | 96% (active) | 98% (active) | 91% (active) | 92% (active) | 97% (active) | 90.2% (active) |
| O=S1(=O)CS(=O)(=O)OCCCO1 | 10% | 10% | -15.7% | 8% | 8% | -32.8% | 7% | 15% | -23.4% | 12% | 9% | -9.45% | 7% | 7% | -30.1% | 11% | 16% | -59.5% |
| CN(C)CCC(/C=C/c1ccccc1)=N\Nc1ccc(Cl)c(Cl)c1 | 98% (active) | 96% (active) | 99.7% (active) | 99% (active) | 98% (active) | 99.6% (active) | 99% (active) | 98% (active) | 99.5% (active) | 75% (active) | 95% (active) | 98% (active) | 95% (active) | 97% (active) | 99.3% (active) | 98% (active) | 97% (active) | 99.5% (active) |
| O=[N+]([O-])c1ccc(NSc2ccccc2)cc1 | -14% | 98% (active) | 89.2% (active) | 2% | 99% (active) | 92.5% (active) | 5% | 97% (active) | 90.2% (active) | 21% | 99% (active) | 90.6% (active) | 10% | 98% (active) | 91.3% (active) | 6% | 99% (active) | 88.2% (active) |
| NC(=O)/C=C/C(=O)c1c(Cl)cccc1Cl | 97% (active) | 100% (active) | 91.1% (active) | 99% (active) | 100% (active) | 92% (active) | 99% (active) | 100% (active) | 91.7% (active) | 46% | 98% (active) | 90.3% (active) | 99% (active) | 100% (active) | 88.3% (active) | 100% (active) | 100% (active) | 91% (active) |
| CCOC(=O)NCCCc1ccc2oc3ccccc3c2c1 | -1% | 97% (active) | 81.6% (active) | -3% | 98% (active) | 19.6% | -3% | 97% (active) | 90.8% (active) | 1% | 95% (active) | -12.7% | 9% | 98% (active) | 19.8% | -1% | 97% (active) | 57.9% |
| O=C(NNc1ccc(F)cc1)C12CC3CC(CC(C3)C1)C2 | 9% | 90% (active) | 98.4% (active) | 3% | 68% | 17.8% | 4% | 98% (active) | 53.2% | 4% | 57% | 27.1% | -3% | 97% (active) | 98.3% (active) | 2% | 98% (active) | 27.1% |
| CCNCCNc1cc(O)c2c(c1O)C(=O)c1ccccc1C2=O | 73% (active) | 98% (active) | 87.2% (active) | 92% (active) | 98% (active) | 84.9% (active) | 78% (active) | 98% (active) | 83.5% (active) | 30% | 83% (active) | 67.8% | 96% (active) | 98% (active) | 78.5% (active) | 91% (active) | 98% (active) | 91.7% (active) |
| O/N=C(/C[n+]1csc2ccccc21)c1ccccc1 | -6% | 82% (active) | 35.3% | -8% | 34% | 79.5% (active) | -9% | 87% (active) | 73.7% (active) | -6% | 32% | 37% | 12% | 76% (active) | 76.8% (active) | 1% | 88% (active) | 48% |
| O=C1NC2(C=Cc3c(ccc4ccccc34)O2)Oc2ccccc21 (stereo unspecified) | -12% | -8% | 44.5% | -16% | -7% | 10% | 6% | 11% | 34% | 31% | 48% | 24.4% | 4% | -8% | 7.65% | -3% | 3% | 62% |
| CCN(CC)CCNc1ccc2nnn3c4ccc([N+](=O)[O-])cc4c(=O)c1c23 | 16% | 35% | 66.5% | 1% | 12% | 26% | 5% | 15% | 66% | 24% | 27% | 36.2% | 9% | 35% | 37.9% | 11% | 30% | 76% (active) |
| CC(=O)Nc1nnc(C)s1 | 0% | -3% | 4.25% | 0% | -3% | -11.8% | -2% | -5% | -4.4% | -3% | 6% | 13% | 1% | 1% | -19.3% | 1% | -3% | -18.8% |

Source: PubChem BioAssay (NCI)
